In PubChem BioAssay (NCI):
Compounds without any hit were thinned out: in the full panel of roughly 83,000, 20% have a hit.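 Testing used 96-well plates and a 48-hour single-concentration exposure. Example: -40 means 40% of the starting cells died.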 Unmarked numbers belong to inactive results. Activity calls are given as the source filed them. How the source made its calls: active means growth percent below 10; inactive means the rest.

System: NCI/ADR-RES ovarian
Assay: NCI-60 one-dose screen, 48 h (100 = growth as untreated, 0 = no growth, -100 = all killed)
Settings: 10 µM unless noted

Compound	growth
CC(Br)C(O)c1cc2c(cc1Br)OCO2 (configuration not stated)	105%
OC1CC2c3ccccc3C1c1ccccc12 (configuration not stated)	110%
Cc1cc(C)c(S(=O)(=O)N2CCN(c3cc4c(cc3F)c(=O)c(C(=O)O)cn4C3CC3)CC2)c(C)c1	69.9%
O=C(c1ccccc1)C(Cl)C(Cl)c1ccccc1 (configuration not stated)	80.2%
Cc1cc(Cl)ccc1OC(C)C(=O)Nc1nnc(C2CC2)s1 (configuration not stated)	96.6%
Cc1sc2nc(CSc3nnc(-c4ccco4)o3)[nH]c(=O)c2c1C	112%
CCCCCCCCCCCCCCCCCCOc1cccc(CCOP(=O)(O)OCC[N+](C)(C)C)c1	94.1%
C=CCOc1ccc(/C(O)=C2\C(=O)C(=O)N(c3nccs3)C2c2ccccc2F)cc1 (configuration not stated)	119%
CC/C(=C(\c1ccc(O)cc1)c1ccc(OCCN(C)CCN(C)C(=O)CCC(=O)c2c(C)[nH]c(/C=C3\N=C(c4ccc[nH]4)C=C3OC)c2C)cc1)c1ccccc1	79.8%
Cc1ccc(Oc2nc3ccccc3cc2-c2nnc(Cn3c(COc4ccccc4)nc4ccccc43)o2)cc1	34.6%
CCOC(=O)c1cc(/C(=N\O)c2cc(OC)c(OC)c(OC)c2)n2cc(C)cc(C)c12	22.6%
NC(=O)c1ccc2c(c1)OCO2	97%
NC(=O)NNC(=O)c1ccccc1	103%
O=c1c2cccc3c(Nc4ccc(F)cc4)ccc(c32)c2nc3ccccc3n12	91.4%
C=C1C(=O)O[C@H]2[C@H]1CC/C(COC(=O)NCc1cc(OC)c(OC)c(OC)c1)=C\CC[C@@]1(C)O[C@@H]21	110%
Cc1cc(C(=O)O)c(N)c(C)n1	108%
Cc1ccc(Nc2ncnc3c2sc2ncccc23)cc1	98.8%
O=C1CCC(=O)N1Cc1ccccc1	89.8%
COc1ncc(-c2ccc3ncnc(Nc4cccc(Cl)c4)c3c2)cc1NS(=O)(=O)C1CC1	40.8%

Compound	growth
O=C(Nc1ccc(I)cc1)c1cccc([N+](=O)[O-])c1O	9.57% (active)
COc1cc(NC(=O)CCl)ccc(=O)c1	92%
COc1ccc(/C=C/c2nc(N3CCOCC3)c3nc(Cl)c(Cl)cc3n2)cc1OC	99.4%
CCCCCCCC/C=C\CCCCCCCCOc1ccccc1CCOP(=O)(O)OCC[N+](C)(C)C	98.4%
COC(=O)c1ccc(C)cc1	106%
COc1ccc(/C(=N/O)c2cc(OC)c(OC)c(OC)c2)c(OC)c1N	31%
C=C1C(=O)O[C@H]2[C@H]1CC/C(COC(=O)NCCc1cccc(OC)c1)=C\CC[C@@]1(C)O[C@@H]21	80%
COc1ccc(-c2cn[nH]c2-c2cc(OC)c3c(c2)OCCO3)cc1	9.78% (active)
CCN(Cc1ccccc1)c1ccc(SC#N)cc1	81.9%
Cc1ccc2c(c1)C(C)Cc1c(ncnc1-n1cnc3ccccc31)N2C (configuration not stated)	17%
Cc1nc2sccn2c1-c1csc(Nc2ccccc2Cl)n1	21.6%
C=CCc1cc(Cl)cc2c(OC(C)=O)c(C(C)=O)c(-c3ccccc3)nc12	119%
Cc1nc2scc(-c3ccccc3)n2c(=O)c1CCO	112%
COc1ccc(/C=C\c2cc(OC)c(OC)c(OC)c2)c(NS(=O)(=O)c2ccc(C(C)(C)C)cc2)c1O	9.51% (active)
CCCCCCOc1ccc(C2(Cl)c3ccccc3N(C)c3ccccc32)cc1	52.3%
CC(C)C[C@H](NC(=O)[C@H](Cc1ccccc1)n1ccc(N2CCCCC2)cc1=O)B(O)O	90.3%
Cc1ccccc1C(=O)c1ccccc1C(=O)O	108%
CC1CCc2c(sc(NC(=O)CSc3nnc4ccccn34)c2C(N)=O)C1 (configuration not stated)	118%
COc1ccc2c(c1)C=CC(C#N)N2C(=O)c1ccccc1 (configuration not stated)	6.62% (active)

System: T-47D breast
Assay: as above
Settings: 10 µM unless noted

Compound	growth
CC(Br)C(O)c1cc2c(cc1Br)OCO2 (configuration not stated)	100%
OC1CC2c3ccccc3C1c1ccccc12 (configuration not stated)	111%
Cc1cc(C)c(S(=O)(=O)N2CCN(c3cc4c(cc3F)c(=O)c(C(=O)O)cn4C3CC3)CC2)c(C)c1	62.9%
O=C(c1ccccc1)C(Cl)C(Cl)c1ccccc1 (configuration not stated)	-1.59% (active)
Cc1cc(Cl)ccc1OC(C)C(=O)Nc1nnc(C2CC2)s1 (configuration not stated)	90.9%
Cc1sc2nc(CSc3nnc(-c4ccco4)o3)[nH]c(=O)c2c1C	95.4%
CC/C(=C(\c1ccc(O)cc1)c1ccc(OCCN(C)CCN(C)C(=O)CCC(=O)c2c(C)[nH]c(/C=C3\N=C(c4ccc[nH]4)C=C3OC)c2C)cc1)c1ccccc1	69.3%
Cc1ccc(Oc2nc3ccccc3cc2-c2nnc(Cn3c(COc4ccccc4)nc4ccccc43)o2)cc1	48.9%
CCOC(=O)c1cc(/C(=N\O)c2cc(OC)c(OC)c(OC)c2)n2cc(C)cc(C)c12	26.9%
NC(=O)c1ccc2c(c1)OCO2	111%
NC(=O)NNC(=O)c1ccccc1	111%
O=c1c2cccc3c(Nc4ccc(F)cc4)ccc(c32)c2nc3ccccc3n12	23.4%
C=C1C(=O)O[C@H]2[C@H]1CC/C(COC(=O)NCc1cc(OC)c(OC)c(OC)c1)=C\CC[C@@]1(C)O[C@@H]21	34%
Cc1cc(C(=O)O)c(N)c(C)n1	112%
Cc1ccc(Nc2ncnc3c2sc2ncccc23)cc1	95.9%
O=C1CCC(=O)N1Cc1ccccc1	113%
COc1ncc(-c2ccc3ncnc(Nc4cccc(Cl)c4)c3c2)cc1NS(=O)(=O)C1CC1	-1.98% (active)

Compound	growth
O=C(Nc1ccc(I)cc1)c1cccc([N+](=O)[O-])c1O	9.64% (active)
COc1cc(NC(=O)CCl)ccc(=O)c1	67.1%
COc1ccc(/C=C/c2nc(N3CCOCC3)c3nc(Cl)c(Cl)cc3n2)cc1OC	88.2%
COc1ccc(/C(=N/O)c2cc(OC)c(OC)c(OC)c2)c(OC)c1N	27.2%
COc1ccc(C2CC(=O)Nc3c2c(C)nn3-c2nc3ccccc3[nH]2)cc1OC (configuration not stated)	65.7%
C=C1C(=O)O[C@H]2[C@H]1CC/C(COC(=O)NCCc1cccc(OC)c1)=C\CC[C@@]1(C)O[C@@H]21	20.4%
COc1ccc(-c2cn[nH]c2-c2cc(OC)c3c(c2)OCCO3)cc1	49.5%
Cc1ccc2c(c1)C(C)Cc1c(ncnc1-n1cnc3ccccc31)N2C (configuration not stated)	50.3%
Cc1nc2sccn2c1-c1csc(Nc2ccccc2Cl)n1	41%
C=CCc1cc(Cl)cc2c(OC(C)=O)c(C(C)=O)c(-c3ccccc3)nc12	90.8%
Cc1nc2scc(-c3ccccc3)n2c(=O)c1CCO	99.6%
COc1ccc(/C=C\c2cc(OC)c(OC)c(OC)c2)c(NS(=O)(=O)c2ccc(C(C)(C)C)cc2)c1O	72.2%
CCCCCCOc1ccc(C2(Cl)c3ccccc3N(C)c3ccccc32)cc1	44.2%
CC(C)C[C@H](NC(=O)[C@H](Cc1ccccc1)n1ccc(N2CCCCC2)cc1=O)B(O)O	-20.4% (active)
Cc1ccccc1C(=O)c1ccccc1C(=O)O	107%
CC1CCc2c(sc(NC(=O)CSc3nnc4ccccn34)c2C(N)=O)C1 (configuration not stated)	105%
COc1ccc2c(c1)C=CC(C#N)N2C(=O)c1ccccc1 (configuration not stated)	69.8%
